Results reported in PubChem BioAssay AID2315 (National Center for Advancing Translational Sciences (NCATS), 2010).
The whole screen tested about 290,000 compounds, of which about 27,000 (9.3%) were called active. The sample holds actives, similar compounds and a random draw of the others, so the mix is not that of the screen. A number with no mark means an inactive call. Rule as the data show it: active = inhibition mostly above about 28% (no sharp cut-off); inactive = mostly below about 43%.

Experiment: A qHTS for Small Molecule Inhibitors of Shiga Toxin; also: 0% is about no effect
Settings: Vero cells, Shiga toxin protein synthesis inhibition reporter; at 38.7 µM, active compounds read high

First: Cc1ccc(NS(=O)(=O)c2c(C)[nH]c(C)c2C(=O)N2CCCCC2)c(C)c1
Second: O=C(Nc1nnc(S(=O)(=O)N2CCCCCC2)s1)c1cccc(Br)c1
The inhibition of the first is higher: -1.7% for the first, -2.66% for the second.

Going from `CCOc1ccc(NC(=O)CC(Cc2ccc(Cl)cc2)C(=O)O)cc1` (stereo unspecified) to `CCc1ccc(NC(=O)CN2CCC(C(=O)c3ccc(OC)cc3)CC2)cc1`, the inhibition falls from -2.62% to -10.2%.

Compared with `COC(=O)c1c(NC(=O)c2ccccc2F)sc2c1C(C(=O)OC)CC2` (stereo unspecified), `COc1cccc(C(=O)Nc2nnc(S(=O)(=O)N3CCOCC3)s2)c1` is higher in inhibition: -16.3% for the first, 7.84% for the second.

Going from `COC(=O)[C@@H]1CC(O)CN1C(=O)C12CC3CC(CC(C3)C1)C2` (stereo partly specified) to `S=C(NNC(=S)NC1CC2CCC1C2)NC1CC2C=CC1C2` (stereo unspecified), the inhibition rises from 4.2% to 38%.

Compared with `O=C(Nc1ccc(N2CCOCC2)c(Cl)c1)c1ccc(S(=O)(=O)N2CCOCC2)cc1`, `O=C(Nc1ccc(S(=O)(=O)Nc2nccs2)cc1)c1cccc(S(=O)(=O)N2CCOCC2)c1` is higher in inhibition: -13.3% for the first, -3.68% for the second.

Going from `O=C(c1cnc(Cl)c(Cl)c1)N1CCN(S(=O)(=O)c2ccc(F)cc2)CC1` to `O=C(CCN1C(=O)C2C3CCC(C3)C2C1=O)Nc1ccc(Cl)cc1Cl` (stereo unspecified), the inhibition rises from 1.5% to 30.5%.

Compared with `CCNC(=O)CC1C(=O)N(c2ccc(OC)cc2)C(=O)N1CCOC` (stereo unspecified), `COc1cccc(C(O)Cc2nc3ccccc3n2C)c1OC` (stereo unspecified) is higher in inhibition: -7.39% for the first, 10.7% for the second.

First: CC(C)C[C@H](NC(=O)N1CC(=O)Nc2ccccc21)C(=O)N[C@H](Cc1ccccc1)C(=O)O
Second: O=C(CN1CCC(NC(=O)Nc2ccccc2)CC1)Nc1cccc([N+](=O)[O-])c1
The inhibition of the first is higher: -3.7% for the first, -6.37% for the second.

Compared with `CCCn1c(C(O)c2ccc(OCC)cc2)nc2ccccc21` (stereo unspecified), `Cc1csc(=Nc2ccccc2)n1CCO` is higher in inhibition: -6.45% for the first, -5.67% for the second.

Going from `S=C(NNC(=S)NC1CC2C=CC1C2)NC1CC2C=CC1C2` (stereo unspecified) to `Cc1cccc(NC(=O)C2CCN(C(=O)NC3CCCCC3)CC2)c1`, the inhibition falls from 18.6% to -14.2%.

Work on `Cc1csc(=NC(=O)c2ccccc2)n1CCO` yielded an inhibition of -11%.

With `O=C(Nc1nnc(S(=O)(=O)N2CCOCC2)s1)c1cccc(Br)c1` the inhibition was 31.4% (active).
With `O=C(Nc1ccc(S(=O)(=O)N2CCOCC2)cc1)c1ccc2ncsc2c1` the inhibition was 64.5% (active).
In the case of `CCOc1ccc(C(O)Cc2nc3ccccc3n2C)cc1` (stereo unspecified), the inhibition is reported as 61.7% (active).
For `CC(C)c1ccc(NC(=S)NC2CC3C=CC2C3)cc1` (stereo unspecified), the inhibition was 81.8% (active).
For `OCCn1c(-c2ccccc2)csc1=Nc1ccccc1`, the inhibition was 29.8% (active).
